Screening data: PubChem, National Center for Advancing Translational Sciences (NCATS)
D3 ag: qHTS of D3 Dopamine Receptor Agonist: qHTS; D3R DiscoveRx beta-arrestin cells, luminescence, 90 min; max activation, %; 410,000 compounds, 0.58% hits; AID 652048, 2013; in the data active = max activation above about 30%
Target sequence (P35462 whole entry, looked up): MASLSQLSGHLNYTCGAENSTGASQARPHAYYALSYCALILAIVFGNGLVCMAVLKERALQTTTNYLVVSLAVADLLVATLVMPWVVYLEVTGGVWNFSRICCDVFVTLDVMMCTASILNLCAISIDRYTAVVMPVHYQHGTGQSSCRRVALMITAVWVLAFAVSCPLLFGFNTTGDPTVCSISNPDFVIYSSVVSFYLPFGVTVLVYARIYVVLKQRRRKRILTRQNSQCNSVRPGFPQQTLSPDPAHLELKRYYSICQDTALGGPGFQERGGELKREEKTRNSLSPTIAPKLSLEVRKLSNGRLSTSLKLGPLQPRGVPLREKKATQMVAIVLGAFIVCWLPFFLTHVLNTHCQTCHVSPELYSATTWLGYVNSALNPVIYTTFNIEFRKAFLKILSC
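Agonist mode: compounds and dopamine controls were applied to plated cells for 90 min at 37 degrees C after an overnight attachment at 1500 cells/well. Luminescent read-out followed 30 - 60 minutes at room temperature with DiscoveRx detection reagent.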
TGFb SMAD3 inh: qHTS for Inhibitors of TGF-b | HepG2 CAGA-GFP TGF-b/SMAD3 reporter, GFP fluorescence, 18 h; TGF-beta stimulated, 500 pg/mL final | Potency, µM (series often up to 46.1 µM), usual class: inhibitors | 410,000 compounds, 1.2% hits | AID 588855, 2011; note: nearly all actives have a fitted effect of over 65% in size
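Inhibition was scored as loss of TGF-beta-induced (500 pg/mL final, 18 hours, 37 degrees C) GFP in HEPG2 cells carrying a CAGA-GFP reporter, in DMEM with 1% FBS. Well GFP was summed per cell; Activity was normalised to unstimulated and stimulated DMSO wells, then concentration-response fitting.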
S2 tox: Viability Counterscreen for Primary qHTS for Inhibitors of ATXN expression; S2 cells (HEK-293 line with an ATXN2-luciferase reporter) viability, CellTiter-Fluor protease fluorescence, 24 h; Potency, µM (titrated, usually from 56.7 µM), most hits filed as cytotoxic; 400,000 compounds, 0.49% hits; note: nearly all actives have a fitted effect of over 40% in size
DRD3 antagonist: qHTS of D3 Dopamine Receptor Antagonist: qHTS; 360,000 compounds, 2.5% hits; D3R cells, DiscoveRx beta-arrestin luminescence, antagonist mode; stronger effect = lower value; D(3) dopamine receptor (Homo sapiens), P35462; max response, negative = inhibition, %; in the data active = max response below about -50%; inconclusive = no clear call, values can overlap the other calls
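Cells plated overnight at 1500 cells/well, then exposed to library compounds with dopamine controls for 90 minutes at 37 degrees C. DiscoveRx reagent added for 30–60 minutes at room temperature; luminescence read, quantitative HTS format.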
HepG2 tox-1: qHTS for Inhibitors of TGF-b: Cytotox Counterscreen. Potency, µM (highest dose often 46.1 µM), most hits filed as cytotoxic. HepG2 CAGA-GFP viability, ATP luminescence, 18 h. 410,000 compounds, 0.76% hits
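CellTiter-Glo luminescence gave cytotoxicity after 18 hours at 37 degrees C. The cells were HepG2 CAGA-GFP in 1% FBS DMEM, stimulated with 500 pg/mL TGF-beta after compound addition. %Activity was normalised to no-cell wells (complete cell-killing) and DMSO (no toxicity), and curves were fitted and classified.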
ATXN2 expr inh: Primary qHTS for Inhibitors of ATXN expression | HEK-293 ATXN2-luciferase reporter, luminescence, 24 h | Potency, µM (titrated, usually from 57 µM), usual class: inhibitors | 360,000 compounds, 0.72% hits; note: nearly all actives have a fitted effect of over 55% in size
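qHTS (up to 57 uM final) was run with 24 h compound exposure of reporter cells at 37 °C. Each well was multiplexed: SteadyGlo luminescence measured ATXN2-luciferase expression after a fluorogenic Gly-Phe-AFC viability readout (25 uM final).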
TGFb confirm: qHTS for Inhibitors of TGF-b: Confirmation of Cherry Picks; shares compounds with TGFb SMAD3 inh; HepG2 CAGA-GFP TGF-b reporter, GFP fluorescence, 18 h; cells stimulated with TGF-beta, 500 pg/mL; Potency, µM (highest dose often 46.1 µM), actives largely listed as inhibitors; 1,600 compounds, 63% hits; note: nearly all actives have a fitted effect of over 65% in size
HepG2 tox-2: qHTS for Inhibitors of TGF-b: Cytotox Counterscreen for Cherry Picks; HepG2 CAGA-GFP viability, ATP luminescence, 18 h; cells stimulated with TGF-beta, 500 pg/mL; shares compounds with TGFb SMAD3 inh; 1,600 compounds, 27% hits; Potency, µM (titrated, usually from 46.1 µM), hits mostly inhibitors; note: nearly all actives have a fitted effect of over 70% in size
CCL64 TGFb inh: qHTS for Inhibitors of TGF-b: CCL64 Cells Orthogonal Assay for Cherry Picks; shares compounds with TGFb SMAD3 inh; CCL64 CAGA-GFP reporter, TGF-b stimulated, GFP fluorescence, 18 h; Potency, µM (top dose mostly 46.1 µM), most hits filed as inhibitors; 1,600 compounds, 41% hits; note: nearly all actives have a fitted effect of over 65% in size
COP TGFb inh: qHTS for Inhibitors of TGF-b: Hit Validation in HepG2 Cells using COP promoter; shares compounds with TGFb SMAD3 inh; HepG2 COP-GFP TGF-b reporter, GFP fluorescence, 18 h; cells stimulated by added recombinant TGF-beta; Potency, µM (top dose mostly 46.1 µM), actives largely listed as inhibitors; 1,600 compounds, 3% hits; AID 720537, 2013; note: nearly all actives have a fitted effect of over 70% in size
Of the large screens only hits and unclear results are named; the others gave an inactive call (follow-up assays come after a bar, where shown). An excerpt weighted towards active compounds, which were near 4.8% of everything screened. Unless noted, calls come from the whole dose curve; as a rule, active = well fitted curve in the direction sought with a large enough effect; inconclusive = small, poorly fitted or top-dose-only effect, or another doubt; inactive = no such curve, though single readings can be large; an effect the other way counts as inactive or inconclusive.

COc1ccc(CNC(=O)C[C@H]2C[C@H](C(=O)N3CCOCC3)[C@@]3(CCC4CCCC4)c4[nH]c5cc(-c6ccco6)ccc5c4CCN3C2=O)cc1OC	TGFb SMAD3 inh 13µM, DRD3 antagonist inconclusive, ATXN2 expr inh inconclusive | TGFb confirm 6.5µM | HepG2 tox-2 inactive | CCL64 TGFb inh inconclusive | COP TGFb inh inactive
CCC(C)n1c(=O)c2sccc2n2c(CCCC(=O)Nc3ccc(F)cc3)nnc12 (configuration not stated)	TGFb SMAD3 inh inconclusive (no result: S2 tox, DRD3 antagonist, ATXN2 expr inh)
Cc1cn([C@H]2C[C@H](O)[C@@H](CO)O2)c(=O)[nH]c1=O	none (no result: TGFb SMAD3 inh, S2 tox, DRD3 antagonist, HepG2 tox-1, ATXN2 expr inh)
CN1CCN(c2ccc(NC(=O)c3ccc([N+](=O)[O-])o3)cc2Cl)CC1	TGFb SMAD3 inh 10µM, S2 tox 20µM, DRD3 antagonist inconclusive | TGFb confirm 8.2µM | HepG2 tox-2 16µM | CCL64 TGFb inh 23µM | COP TGFb inh inactive
CCc1nn(CC(=O)NCCC(C)C)c(=O)c2cc3occc3n12	none (no result: DRD3 antagonist)
O=S(=O)(/C(=C/c1ccc(C(F)(F)F)cc1)c1nc2ccccc2[nH]1)c1ccccc1	TGFb SMAD3 inh 5µM, S2 tox 27µM, DRD3 antagonist -77, HepG2 tox-1 7.9µM, ATXN2 expr inh inconclusive | TGFb confirm 2.9µM | HepG2 tox-2 2.6µM | CCL64 TGFb inh 1.8µM | COP TGFb inh inconclusive
Oc1c(C(c2ccccn2)N2CCCCC2)cc(Cl)c2cccnc12 (configuration not stated)	TGFb SMAD3 inh 7.9µM, DRD3 antagonist -76, ATXN2 expr inh inconclusive | TGFb confirm inconclusive | HepG2 tox-2 inconclusive | CCL64 TGFb inh inconclusive | COP TGFb inh inactive
CC(C)c1ccccc1OCC(=O)NC1CCCc2ccccc21 (configuration not stated)	TGFb SMAD3 inh 16µM | TGFb confirm 18µM | HepG2 tox-2 inconclusive | CCL64 TGFb inh inconclusive | COP TGFb inh inactive
Cc1ccc2nc3[nH]c(=O)[nH]c(=O)c3c(N)c2c1	none
Cc1ccc(NS(=O)(=O)c2ccc(OCC(=O)Nc3cccc([N+](=O)[O-])c3)c(C)c2)cc1	TGFb SMAD3 inh 11µM, S2 tox inconclusive, ATXN2 expr inh inconclusive | TGFb confirm inactive | HepG2 tox-2 inactive | CCL64 TGFb inh inactive | COP TGFb inh inactive
CCS(=O)(=O)c1ncc(Cl)c(C(=O)Nc2ccc(S(=O)(=O)N3CCC(C)CC3)cc2)n1	TGFb SMAD3 inh 4.5µM, S2 tox 14µM, DRD3 antagonist -61, HepG2 tox-1 1.8µM | TGFb confirm 4.6µM | HepG2 tox-2 4.6µM | CCL64 TGFb inh 2.1µM | COP TGFb inh 9.2µM
NCCC(=O)N1c2ccccc2Sc2ccc(Cl)cc21	TGFb SMAD3 inh inconclusive
C[C@@H](NCCc1ccc(O)cc1)[C@@H](O)c1ccc(O)cc1	none
Cc1ccccc1NCc1ccc(O)c2ncccc12	TGFb SMAD3 inh 10µM, DRD3 antagonist inconclusive, ATXN2 expr inh inconclusive | TGFb confirm inconclusive | HepG2 tox-2 inconclusive | CCL64 TGFb inh 5.8µM | COP TGFb inh inactive
Cc1c(C(=O)N2CCCCCC2)sc2ncnc(NCC3CCCO3)c12 (configuration not stated)	none (no result: D3 ag, TGFb SMAD3 inh, DRD3 antagonist, HepG2 tox-1, ATXN2 expr inh)
